PubChem BioAssay (NCI)
The panel holds about 83,000 compounds, 20% with a hit somewhere; the sample as a whole holds those more often.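 Each cell line was grown in a 96-well plate and treated with one concentration of compound for 48 hours. Values below 10 were considered active.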 Values without a mark were called inactive. Active and inactive are the calls of the source.

Key:
Assay in all cases: NCI-60 one-dose screen, 48 h (100 = growth as untreated, 0 = no growth, -100 = all killed)
Details in all cases: 10 µM unless noted
HCT-15 colon = system: HCT-15 colon
HT29 colon = system: HT29 colon
SNB-75 CNS = system: SNB-75 CNS
SNB-19 CNS = system: SNB-19 CNS
PC-3 prostate = system: PC-3 prostate
SK-MEL-5 melanoma = system: SK-MEL-5 melanoma
UACC-62 melanoma = system: UACC-62 melanoma
LOX IMVI melanoma = system: LOX IMVI melanoma
SK-MEL-28 melanoma = system: SK-MEL-28 melanoma
U251 CNS = system: U251 CNS

Compound	growth (HCT-15 colon)	growth (HT29 colon)	growth (SNB-75 CNS)	growth (SNB-19 CNS)	growth (PC-3 prostate)	growth (SK-MEL-5 melanoma)	growth (UACC-62 melanoma)	growth (LOX IMVI melanoma)	growth (SK-MEL-28 melanoma)	growth (U251 CNS)
CC(=O)Nc1ccc(S(=O)(=O)N/N=C\c2ccc(Cl)c(Cl)c2)cc1	118%	102%	81.7%	103%	83.6%	104%	99.2%	98.7%	115%	
O=C1C(N2CCOCC2)=Cc2cccc3cccc1c23	92.6%	92.4%	86.9%	92.4%	95.4%		91.2%	101%	97.5%	
Cc1ccc(-c2c3c(N)c4c(nc3nc3c2c(C)nn3-c2ccccc2)CCCC4)cc1	99.3%	95.4%	97.2%	108%	90.9%	104%	106%	93.9%	99.8%	
COc1ccc(C(=O)C2=CC(=O)C(=O)C2)cc1OC	96.2%	98.1%	90.8%	105%	94.5%	103%		101%	112%	
Nc1nc(N)c(N=Nc2c(Br)cc(S(N)(=O)=O)cc2Br)c(N)n1	114%	115%	90.6%	97.5%	95.1%	98.2%	91.8%	110%	99.5%	
Cc1ccc2c(N/N=C\c3ccco3)cc(C)nc2n1	36.6%	26.6%	85.5%	87.4%	70.5%	94.8%	51.1%	46.5%	80.5%	
Cc1nc2cc(Nc3nc(Nc4ccc(F)cc4)nc(N4CCN(C)CC4)n3)ccc2n1Cc1ccccc1	-34.3% (active)	-51.9% (active)	-20.4% (active)	44.2%	19.7%	80.9%	-65.4% (active)	-73.6% (active)	-67.4% (active)	
O=C(N/N=C(\CS(=O)(=O)c1ccccc1)c1cc2cc(Br)ccc2oc1=O)c1ccccc1	99.8%		89.8%	103%	95.5%	103%	95.2%	99.1%	99.3%	97.7%
C[C@H]1C(=O)C23CCC1C[C@@]21O[C@@H]2C(C)(C)C=CC(=O)C23COC1=O	109%		83.6%	100%		103%		93.7%	111%	105%
C=C1CC[C@@H]2[C@@](C)(CCC[C@]2(C)C(=O)O)[C@@H]1CC[C@H](CO)CCO	108%		94.8%	101%	99.7%	112%	99.2%	99.1%	105%	102%
O=C1c2ccccc2C(=O)c2c(Nc3ccc(CCO)cc3)ccc(O)c21	61.7%		64.3%	84.8%		86.7%	74.9%	51.6%	44.8%	74.2%
COC(=O)/C=C1/CCC2C3CCC4=CC(=O)C(Br)CC4(C)C3C(=O)CC12C (stereo unspecified)	66.6%		70.8%	78.9%	53.5%	57.4%	73.5%	38.2%	94.5%	
COc1ccc(NC(=O)c2ccc3c(c2)nc(-c2ccc(Cl)cc2)n3-c2cc(C(C)(C)C)[nH]n2)cc1	82.6%		77.8%	82.6%	68.1%	70.7%	79.6%		95.4%	83.3%
c1ccc2cc(-c3n(Cc4ccc5ccccc5n4)c4ccccc4[n+]3Cc3ccc4ccccc4n3)ccc2c1	18.8%		-32.8% (active)	6.22% (active)	0.461% (active)	-96% (active)	-60.6% (active)	-85.8% (active)	-24.2% (active)	-7.46% (active)
O=C(Nc1ccc(F)cc1)c1ccc(C(=O)Nc2ccc(F)cc2)cc1	89.1%		84.1%	106%	99.6%	99.9%	107%	103%	98.6%	
Cc1nc2cc(Nc3nc(N4CCCCC4)nc(N4CCOCC4)n3)ccc2n1Cc1ccccc1	21.3%		-12.7% (active)	65.3%	47.1%	54.9%	32.1%	1.44% (active)	46.6%	

Compound	growth (HCT-15 colon)	growth (HT29 colon)	growth (SNB-75 CNS)	growth (SNB-19 CNS)	growth (PC-3 prostate)	growth (SK-MEL-5 melanoma)	growth (UACC-62 melanoma)	growth (LOX IMVI melanoma)	growth (SK-MEL-28 melanoma)	growth (U251 CNS)
O=C1c2[nH]cc(CN[C@@H]3CCCN3)c2C(=O)c2c1c(O)c1ccccc1c2O	-38.9% (active)		-71.6% (active)	-84.9% (active)	-95.1% (active)	-89.8% (active)	-100% (active)	-93% (active)	-100% (active)	-98.9% (active)
CCOC(=O)c1c(Cl)c2c(n1Cc1ccc(OC)cc1)-c1oncc1CCC2	83.7%		75%	89.1%	58.6%	72.1%	73.6%	77.8%	101%	89.3%
Cc1nc2cc(Nc3nc(Cl)nc(Nc4ccc(F)cc4)n3)ccc2n1Cc1ccccc1	72.1%		90%	92.4%	78.8%	92.4%	82.4%	43.3%	106%	
N#CCCN1CCN(CCC#N)C1=S	106%		95.6%	98.5%	99.6%	110%	91.4%	104%	122%	
COc1ccc2c(c1)c(=O)oc1c(C)c(OCC(C)=O)ccc12	86.7%		108%	101%	83.3%	103%	64.3%	94.7%	106%	90%
CCCN(CCC)c1ccc(/C=C/c2ccc3cc(OCC)ccc3n2)cc1	78.6%		98.6%	90%		78.3%	86.6%	97.6%	64.8%	74.9%
Clc1cccc(Cl)c1Nc1ccc2nnc(-c3ccncc3)n2n1	90.9%		99.4%	101%	101%	100%	106%	93.2%	105%	103%
CN1CCN(C)c2cncc(Br)c2C1=O	105%		101%	106%	103%	101%	105%	102%	110%	106%
Cc1cc(NS(=O)(=O)c2ccc(NC(=O)COc3ccc(-c4cc5ccccc5[nH]4)cc3)cc2)no1	24.7%		-12.2% (active)	29.6%	13.3%	12.4%	31.4%	4.54% (active)	18.9%	20.8%
O=c1[nH]c(=S)c2c(n1CCCO)CCC2	101%		88%	102%	103%	101%	97.2%	96.5%	111%	101%
CCCN1CCN(c2ccc3nc(-c4ccc5nc(-c6ccc(C(F)(F)F)cc6)[nH]c5c4)[nH]c3c2)CC1	-55.1% (active)		32.5%	-93.8% (active)	-68% (active)	37.2%	72.9%	-92.9% (active)	-94.6% (active)	-82.2% (active)
FC(F)(F)c1ccc2c(c1)n1cnnc1c1nncn21	111%		103%	107%	98.3%	98.7%	110%	108%	115%	
O=C1c2cc(S(=O)(=O)O)ccc2C(=O)c2c1cccc2[N+](=O)[O-]	110%		110%	106%	96.3%	114%	110%	103%	121%	99.2%
Cc1ccc(NS(=O)(=O)c2ccc(-c3cnc(C4CC4)o3)cc2)cc1	17.5%		18.8%	37.6%	49.7%	15%	27.3%	39.2%	53.9%	39.9%
CCCCCCCC/C=C\CCCCCCCCOc1cccc(CC(=O)NCC[N+](C)(C)C)c1	91.7%		59.1%	60.1%	36.4%	90.8%	80.8%	89%	99.6%	46.2%
